Compound activity deposited in PubChem BioAssay by National Center for Advancing Translational Sciences (NCATS).
TDP1 cell CPT = qHTS for Inhibitors of human tyrosyl-DNA phosphodiesterase 1 (TDP1): qHTS in cells in presence of CPT; Potency, µM (top dose mostly 46.2 µM), without a hit: at the highest dose activity change, negative = growth inhibition, most hits filed as inhibitors; actives 12% (n = 420,000); chicken DT40 Tdp1-/-;hTDP1 cells + 20 nM CPT, ATP luminescence, 48 h; note: potency is the fitted concentration of half-maximal effect; nearly all actives have a fitted effect of over 55% in size
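Chicken DT40 Tdp1-/- cells complemented with human TDP1, 400 cells/well, exposed to compounds plus 20 nM camptothecin for at least 48 h at 37 C; viability read as ATP content by CellTiter-Glo luminescence.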
DT40 TDP1 no CPT = qHTS for Inhibitors of human tyrosyl-DNA phosphodiesterase 1 (TDP1): qHTS in cells in absence of CPT; DT40 Tdp1-/- hTDP1 cells, no CPT, ATP luminescence, 48 h; Potency, µM (top dose mostly 46.2 µM), for inactives: at the top dose activity change, negative = growth inhibition, actives largely listed as inhibitors; actives 15% (n = 420,000); AID 686978, 2013; note: potency is the fitted concentration of half-maximal effect; nearly all actives have a fitted effect of over 55% in size
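Camptothecin absent (DMSO only). Human TDP1-complemented DT40 knockout cells, 400 cells/well, 37 °C for minimum 48 hr; ATP measured via CellTiter-Glo, 30 min dark incubation, luminescence.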
TDP1 block = qHTS Assay for Inhibitors of Tyrosyl-DNA Phosphodiesterase (TDP1). Tyrosyl-DNA phosphodiesterase 1 (Homo sapiens), Q9NUW8. recombinant TDP1, AlphaScreen DNA substrate cleavage. Potency, µM (titrated, usually from 130 µM), for inactives: at the highest dose activity change, negative = inhibition, most hits filed as inhibitors. actives 0.28% (n = 350,000). AID 485290, 2010; note: potency is the fitted concentration of half-maximal effect; nearly all actives have a fitted effect of over 40% in size
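Signal: AlphaScreen proximity between streptavidin donor and anti-FITC acceptor beads on intact substrate. Reaction: Tdp1 1 nM, substrate 15 nM final, 5 min RT after 15 min compound preincubation.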
Six1-Eya2 blk = qHTS Assay for Inhibitors of the Six1/Eya2 Interaction | Homeobox protein SIX1 (Homo sapiens) + Protein phosphatase EYA2 (Homo sapiens), … | AlphaScreen GST-Six1/His-Eya2 binding, biochemical; hits give low values | activity change, % (test concentration not listed) | actives 0.56% (n = 360,000) | AID 651725, 2012; in the data active = activity change below about -65%; inconclusive = mostly about -30% to -63%
Target sequence (O00167 whole entry, looked up): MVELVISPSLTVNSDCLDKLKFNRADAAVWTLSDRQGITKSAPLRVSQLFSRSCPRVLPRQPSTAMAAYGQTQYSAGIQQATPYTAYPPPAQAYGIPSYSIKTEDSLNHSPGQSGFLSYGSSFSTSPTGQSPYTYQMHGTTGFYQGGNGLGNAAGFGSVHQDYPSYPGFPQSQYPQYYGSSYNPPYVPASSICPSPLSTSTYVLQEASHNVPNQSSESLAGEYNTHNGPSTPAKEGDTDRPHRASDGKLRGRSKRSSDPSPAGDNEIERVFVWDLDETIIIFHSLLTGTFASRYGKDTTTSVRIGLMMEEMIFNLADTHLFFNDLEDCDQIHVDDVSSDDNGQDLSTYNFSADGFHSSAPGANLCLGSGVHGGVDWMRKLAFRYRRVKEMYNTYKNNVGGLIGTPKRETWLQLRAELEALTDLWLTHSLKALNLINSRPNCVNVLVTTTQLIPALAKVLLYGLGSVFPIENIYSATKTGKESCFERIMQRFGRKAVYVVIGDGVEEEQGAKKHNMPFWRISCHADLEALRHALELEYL
Target sequence (Q15475 whole entry, looked up): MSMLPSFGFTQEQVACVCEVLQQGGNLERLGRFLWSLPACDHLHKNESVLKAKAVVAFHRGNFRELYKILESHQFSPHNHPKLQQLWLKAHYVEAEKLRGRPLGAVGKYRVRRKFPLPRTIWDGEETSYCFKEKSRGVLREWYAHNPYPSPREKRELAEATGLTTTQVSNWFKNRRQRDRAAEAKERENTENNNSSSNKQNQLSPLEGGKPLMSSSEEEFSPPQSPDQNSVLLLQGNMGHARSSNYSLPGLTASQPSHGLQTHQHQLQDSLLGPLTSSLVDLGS
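GST-Six1 + His-Eya2 (5X stock: 250/500 nM); Tris pH 8.0, 300 mM NaCl, 0.05% BSA, 0.02% Tween 20; GSH donor/Ni acceptor beads; 1 h 37 °C dark; AlphaScreen readout.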
IL1B secr inh = qHTS for Inhibitors of Inflammasome Signaling: IL-1-beta AlphaLISA Primary Screen; AID 743279, 2014; actives 4.7% (n = 360,000); THP-1 LPS/ATP IL-1B secretion, AlphaLISA, 16 h; hits give low values; activity change, % at 57.5 µM; in the data active = activity change below about -50%; inconclusive = mostly about -30% to -49%
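Secreted IL-1B measured by AlphaLISA bead assay after 16 h compound exposure of THP-1 cells; compounds (final up to 57.5 uM) added 1 h before LPS (250 ng/mL) and ATP (1.25 mM) stimulation; lower signal means less secretion.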
CtBP-E1A inh = qHTS Assay for Inhibitors of the CtBP/E1A Interaction; AlphaScreen GST-E1A/His-CtBP binding, 1536-well; hits give low values; activity change, % (no concentration beside the values); actives 0.49% (n = 340,000); in the data active = activity change below about -65%; inconclusive = mostly about -30% to -63%
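Protein mix (5X: 125 nM each GST-E1A, His-CtBP) was incubated with pinned compound 2 h at 37 deg C in dark, in 50 mM Tris pH 8.0 buffer with 300 mM NaCl. Glutathione donor and nickel acceptor beads followed; AlphaScreen signal read after 1 h.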
* = called active by the depositor; i = inactive; ? = inconclusive; . = not tested or not shown; [ ] = another dose, or the depositor's remark. Compounds with a hit are over-represented: about 18% of the library has one in this group of screens. Unless noted, calls come from the whole dose curve; as a rule, active = well fitted curve in the direction sought with a large enough effect; inconclusive = small, poorly fitted or top-dose-only effect, or another doubt; inactive = no such curve, though single readings can be large; an effect the other way counts as inactive or inconclusive. % is set by controls: 0 for no effect and ±100 for the full control effect.

SMILES	TDP1 cell CPT	DT40 TDP1 no CPT	TDP1 block	Six1-Eya2 blk	IL1B secr inh	CtBP-E1A inh
O=C(NCCC1CCCCN1S(=O)(=O)c1ccccc1)C(=O)NCc1ccccc1F (configuration not stated)	?	?	1%	1	?	-2
Cn1c(=O)oc2cc(S(=O)(=O)N3CCCC(C(=O)Nc4nccs4)C3)ccc21 (configuration not stated)	?	21µM*	5%	1	3	2
CCOc1ccc(CCNC(=O)c2cc3sc(Cl)cc3n2C)cc1OCC	?	?	0%	-4	15	-4
O=C(Nc1nccs1)c1ccc(Br)c(S(=O)(=O)N2CCOCC2)c1	-1%	?	-3%	-4	9	-13
CSc1nsc(SC)c1NC(=O)Nc1ccccn1	16µM*	?	4%	-1	1	0
Cc1nn(-c2ccccc2)c2c1C(c1ccc([N+](=O)[O-])cc1)N1C(=N2)C(=O)Nc2ccccc21 (configuration not stated)	?	15µM*	8%	-16	-75*	-18
CC(=O)NC(c1ccc(N(C)C)cc1)c1cc(Cl)c2cccnc2c1O (configuration not stated)	4.6µM*	6.5µM*	.	-81*	61	?
CCc1nc2c(OCCc3cccc(OC)c3)cccn2c1N(C=O)Cc1ccccc1	?	?	.	-13	?	-6
COc1cc(C)ccc1OCCSc1nc2ccc(NC(C)=O)cc2s1	?	21µM*	3%	.	.	.
CC1CN(C(=O)c2cccc(S(=O)(=O)Nc3ccccc3Cl)c2)CC(C)O1 (configuration not stated)	2%	4%	6%	0	0	0
CCCCC(c1nnnn1CC1CCCO1)N1CCN(c2cc(Cl)ccc2C)CC1 (configuration not stated)	?	16µM*	5%	-2	-11	2
Cc1cc(=O)[nH]c2ccc(Cc3ccccc3)cc12	6%	-28%	.	3	85	-3
O=C1C2C(c3ccccc3)CC=CC2C(c2ccc3ccccc3c2)N1Cc1ccccc1 (configuration not stated)	.	.	9%	.	.	.
CN1CCC(=C(c2ccc(Cl)cc2)c2ccccn2)CC1	-29%	?	.	7	?	.
O=C1OC(c2ccccc2)=C/C1=C\N1CCOCC1	23µM*	?	2%	-6	-12	3
CCOCCn1c(=O)c2c(nc3n2CC(C)CN3CCc2ccccc2)n(C)c1=O (configuration not stated)	26µM*	?	2%	-2	-5	-14
O=P(Cc1cccc2ccccc12)(c1ccccc1)c1ccccc1	?	21µM*	.	6	-9	-9
CCC1C(C#N)=C(N)OC2=C1C(=O)CC(C)(C)C2 (configuration not stated)	15%	-10%	8%	5	0	7
CCc1nnc(NC(=O)CSc2nccn2-c2cccc(C)c2)s1	-21%	-13%	4%	1	7	-1
O=C(OCC1CCNCC1)c1ccc(F)cc1	0%	2%	.	-2	6	.
O=C(CSc1ncccc1-c1nc2ccccc2[nH]1)N1CCCCC1	?	?	10%	-5	5	-5
Cc1ccc(S(=O)(=O)N(C)CCCC(=O)Nc2cccc3ccccc23)cc1	?	?	5%	-6	-29	7
O=C1C=CC(=O)N1c1ccccc1N1C(=O)C=CC1=O	0.92µM*	0.58µM*	.	-13	-98*	-23
COc1ccc(C(=O)CSc2nnc(CCc3ccccc3)n2-c2ccccc2)cc1	16µM*	15µM*	7%	-2	-17	-6
O=C1OC[C@@H]2CCCN2C(=O)[C@@H](CC(=O)N(CCO)Cc2ccccc2)C/C=C\C[C@@H]1Cc1ccc(F)cc1	23µM*	?	-4%	-7	?	-2
SMILES	TDP1 cell CPT	DT40 TDP1 no CPT	TDP1 block	Six1-Eya2 blk	IL1B secr inh	CtBP-E1A inh
Cc1cc(C)c(S(=O)(=O)NCCS(=O)(=O)N2CCN(c3ccccc3)CC2)c(C)c1	23µM*	18µM*	9%	.	.	.
CC(C)c1c(O)nc(SCc2ccc(F)cc2)[nH]c1=O	1%	-7%	.	11	-6	1
O=C(Nc1cccc(C(F)(F)F)c1)Nc1ccc(N2CCCC2)c(S(=O)(=O)Nc2ccccc2Cl)c1	3.3µM*	2.9µM*	8%	-20	-71*	-18
CCOc1ccc2cc(S(=O)(=O)N3CCCCC3)ccc2c1	29µM*	?	.	20	8	6
CCOc1ccc(NC(=O)CN(C)C(=O)C2(c3ccccc3)CC2)cc1OCC	14%	5%	.	-4	2	-5
Fc1cccc(CCN2CCNC[C@@H]2c2ccccc2)c1	?	?	-10%	-3	0	-12
O=C(Nc1nnc(-c2ccc(F)cc2)o1)c1ccc(S(=O)(=O)N2CCOCC2)cc1	3.3µM*	2.9µM*	1%	4	64	2
O=C(CCc1nnc2n(Cc3ccc(Cl)cc3)c(=O)c3ccccc3n12)N1CCN(c2ccccn2)CC1	21µM*	21µM*	-4%	4	.	-2
O=S1(=O)CC(N2CCC(c3ccccc3)CC2)CN1C1CCCCC1 (configuration not stated)	?	?	.	-5	0	0
S=C(NC1CCCC1)N1CCN(C/C=C/c2ccccc2)CC1	?	21µM*	3%	0	-66*	-20
COc1ccc(NC(=O)Cc2ccccc2)cn1	-8%	-3%	4%	20	16	7
Cc1nn(Cc2ccccc2Cl)c(C)c1C(=O)N(C)CC(=O)Nc1cccc(F)c1	?	16µM*	3%	5	-5	.
CCc1cccc(NC(=O)C(Cc2ccccc2)NS(=O)(=O)c2cccs2)c1 (configuration not stated)	?	18µM*	9%	.	.	.
Cn1c(=O)[nH]c(=O)c2c1nc(N1CCN(c3ccccc3)CC1)n2CCSc1ncccn1	?	10µM*	-3%	-1	-7	4
